Compound activity: PubChem BioAssay, National Center for Advancing Translational Sciences (NCATS)
FEN1 inh: inhibitors of human flap endonuclease 1 | Recombinant FEN1 flap cleavage, fluorescence, 15 min | Potency, µM (highest dose often 114 µM), inactives show at the top dose activity change, negative = inhibition, most hits filed as inhibitors | 390,000 compounds, 0.35% hits; also: % is scaled to controls: 0 for no effect and ±100 for the full control effect; nearly all actives have a fitted effect of over 65% in size
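Concentration–response screening of FEN1 (10 nM): 15 min compound preincubation at room temperature, reaction started with 50 nM substrate and read at 0 and 15 min. Corrected, normalized data were fitted by a four-parameter Hill equation.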
WRN inhibitor: blocks human WRN helicase; AID 651768; Potency, µM (top dose mostly 114 µM), without a hit: at the top dose activity change, negative = inhibition, actives largely listed as inhibitors; WRN helicase unwinding, fluorescent forked duplex, kinetic; 360,000 compounds, 0.46% hits; Q14191; also: % is scaled to controls: 0 for no effect and ±100 for the full control effect; nearly all actives have a fitted effect of over 55% in size
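Kinetic red-fluorescence monitoring (525/598 nm) tracks WRN helicase activity after 100 nM fluorophore-quencher forked duplex and 2 mM ATP are added to 20 nM enzyme pretreated 15 min at room temperature with compound.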
POLK inh: DNA polymerase kappa (human) inhibition; Q9UBT6; purified Pol kappa, fluorescent DNA synthesis assay, 10 min; Potency, µM (series often up to 107 µM), for inactives: at the highest dose activity, negative = inhibition, actives largely listed as inhibitors; 400,000 compounds, 0.53% hits; also: % is scaled to controls: 0 for no effect and ±100 for the full control effect
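Fluorescent qHTS in 1536-well format: enzyme (10 nM) and compound sat 15 min at room temperature before 50 nM substrate (final) was added. Signal taken at 0 and 10 min; no-enzyme buffer wells were negative controls.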
POLI inh: inhibitors of human DNA polymerase iota. Pol iota fluorescent replication assay, 10 min. 390,000 compounds, 1% hits. Potency, µM (highest dose often 115 µM), for the others: top-dose activity, negative = inhibition, hits mostly inhibitors. Q9UNA4
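Fluorescent replication assay read twice, at 0 min and 10 min after adding 50 nM (final) substrate. Enzyme (10 nM) and compounds were first incubated 15 min at room temperature; enzyme-free buffer wells were negative controls.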
POLH inh: blocks human DNA polymerase eta activity. Potency, µM (highest dose often 114 µM), without a hit: at the highest dose activity change, negative = inhibition, most hits filed as inhibitors. 390,000 compounds, 1.2% hits. Q9Y253. recombinant Pol eta, fluorescent DNA replication assay. AID 588591; also: % is scaled to controls: 0 for no effect and ±100 for the full control effect
Target sequence (Q9Y253 whole entry, looked up): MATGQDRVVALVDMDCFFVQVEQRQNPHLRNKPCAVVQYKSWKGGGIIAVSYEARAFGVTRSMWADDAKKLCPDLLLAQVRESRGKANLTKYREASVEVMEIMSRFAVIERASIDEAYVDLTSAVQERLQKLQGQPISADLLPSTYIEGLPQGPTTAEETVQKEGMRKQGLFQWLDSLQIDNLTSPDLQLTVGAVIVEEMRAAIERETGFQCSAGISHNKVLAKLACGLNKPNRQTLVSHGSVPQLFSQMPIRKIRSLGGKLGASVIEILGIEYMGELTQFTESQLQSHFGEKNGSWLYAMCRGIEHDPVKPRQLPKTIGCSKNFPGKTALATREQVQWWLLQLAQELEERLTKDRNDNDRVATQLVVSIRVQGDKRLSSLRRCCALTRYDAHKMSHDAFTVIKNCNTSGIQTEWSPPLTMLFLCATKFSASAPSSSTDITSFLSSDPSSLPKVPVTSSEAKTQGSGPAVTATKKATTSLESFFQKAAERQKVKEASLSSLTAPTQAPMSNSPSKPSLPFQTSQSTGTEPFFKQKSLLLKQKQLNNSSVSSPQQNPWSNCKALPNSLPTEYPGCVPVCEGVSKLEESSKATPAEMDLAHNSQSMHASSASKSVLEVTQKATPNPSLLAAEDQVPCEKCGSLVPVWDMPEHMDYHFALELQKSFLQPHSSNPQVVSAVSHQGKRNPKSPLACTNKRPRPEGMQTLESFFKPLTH
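Fluorescent replication assay: 50 nM final substrate added after a 15 min room-temperature compound preincubation with 10 nM enzyme. Signal taken at 0 min and again at 10 min.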
Pol beta inh: inhibitors of human DNA polymerase beta | P06746 | Pol beta primer extension/strand displacement, fluorescence kinetic | Potency, µM (series often up to 114 µM), for inactives: top-dose activity change, negative = inhibition, most hits filed as inhibitors | 340,000 compounds, 1.3% hits; also: % is scaled to controls: 0 for no effect and ±100 for the full control effect
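Kinetic readout of DNA synthesis with strand displacement by Pol beta. Compound and 10 nM enzyme sit 15 min at room temperature; 50 nM substrate starts the reaction, read immediately and at 10 min.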
* marks the source's active call; other numbers are inactive results; i = inactive; ? = inconclusive; . = no result given; [ ] = another dose, or the depositor's remark. This is a sample that favours compounds with a hit; in the whole collection about 2.4% have one here. Calls follow the shape of the dose curve; as a rule, active = well fitted curve in the direction sought with a large enough effect; inconclusive = small, poorly fitted or top-dose-only effect, or another doubt; inactive = no such curve, though single readings can be large; an effect the other way counts as inactive or inconclusive. Potency is read from the fitted curve at half-maximal effect.

SMILES | FEN1 inh | WRN inhibitor | POLK inh | POLI inh | POLH inh | Pol beta inh
Nc1ccc(C(=O)O)c(O)c1 | 17% | -9% | -13% | -13% | -13% | -13%
Clc1cccc(Cl)c1C1Nc2cccc3cccc(c23)N1 | -15% | -10%[57.1 µM] | -39% | 35µM* | -4% | -59%
Cc1ccc2nc(-c3cccc(NC(=O)CSc4ccc(Cl)cc4)c3)oc2c1 | -3% | . | 10% | -1% | . | 11%
COc1cc(OC)c(OC)cc1/C=C/c1cc[n+](C)c2ccccc12 | 40µM* | . | 89µM* | 71µM* | . | .
COc1cc(/C=C2\SC(=S)N(C(C(=O)O)c3ccccc3)C2=O)cc(OC)c1OC (configuration not stated) | -13% | -15% | -6% | ? | 12% | 0%
O=C(O)c1cccc(Cn2c(Cl)c(/C=N/NC(=O)c3cc4ccccc4cc3O)sc2=O)c1 | 18µM* | 40µM* | 32µM* | 8.9µM* | 6.3µM* | 11µM*
COc1ccc(NC(=O)c2cc(-c3ccc(OC)c(OC)c3)on2)cc1OC | 1% | 2% | -21% | -11%[58.9 µM] | -4% | 25%
C(=C\c1ccnc2ccccc12)/c1ccc(N2CCNCC2)cc1 | -12% | . | 5% | 20% | . | .
COc1ccc(-c2c[n+](CC(=O)c3ccccc3)c3n2CCCCC3)cc1 | -13% | 3% | -15% | -4% | -15% | 21%
CCCN(CC(=O)Nc1ccccc1C)C(=O)Cc1c(C)nc2ccccc2c1C | 18% | 5%[11.6 µM] | -32% | 79µM* | ? | .
O=[N+]([O-])c1ccc(Nc2nc(NCCN3CCOCC3)nc(Nc3ccc(Cl)cc3)n2)cc1 | -15% | . | -32% | 2% | . | .
CCN=c1scc(-c2cccs2)n1/N=C/c1cc(OC)ccc1O | 4% | -27%[57.1 µM] | -2% | -3% | -14% | -9%
COc1ccccc1Nc1nn2c(=O)c3ccc(C(=O)NCCc4ccccc4)cc3nc2s1 | -7% | . | 0% | -10% | 79µM* | ?
Cc1nnc(SCC(=O)Nc2sccc2C#N)s1 | ? | ? | 50µM* | 40µM* | 25µM* | 32µM*
Cc1ccc(NC(=O)CSc2ncc(S(=O)(=O)c3ccc(C(C)C)cc3)c(=O)[nH]2)cc1C | -13% | . | -13% | ? | ? | 20µM*
COc1ccc2c(c1)c(=O)oc1cc(OCC(=O)N3CCCC(C)C3)ccc12 (configuration not stated) | 2% | -21% | -22% | ? | ? | 4µM*
Cc1cccc(NC(=O)Cn2nnc(-c3nc(-c4ccncc4)no3)c2N)c1 | -3% | . | 3% | 21% | . | 56µM*
CCOc1ccc2nc(SCC(=O)NC(=O)NCc3ccco3)[nH]c2c1 | -4% | -8% | -23% | ? | ? | 50µM*
CCCC(=NCCc1c(C)[nH]c2ccccc12)C1=C(O)CC(c2ccccc2)CC1=O (configuration not stated) | -4% | 0% | -7% | 89µM* | -25% | 2%
COc1ccc(C2Nc3ccccc3C(=O)N2c2cccc3ccccc23)cc1COc1c(C)cccc1C (configuration not stated) | -8% | . | -11% | 11% | . | .
COc1ccc2nc(N3CCCCC3)c(/C=C3\SC(=S)NC3=O)cc2c1 | 11% | ? | 8% | -11% | 35µM* | -21%
CC1(C)CC(=O)C(N=Nc2cc(C(F)(F)F)ccc2Cl)=C(O)C1 | 12% | 3% | 6% | 15% | -16% | -1%
COc1ccccc1/C=C(/CC(=O)NCc1ccc(F)cc1)c1nc2ccccc2s1 | 0% | -8%[57.1 µM] | -17% | ? | ? | 45µM*
Cc1cc(C)c2oc(-c3cccc(NC(=O)COc4ccc([N+](=O)[O-])cc4)c3)nc2c1 | 7% | . | -2% | 1% | 10% | 15%
C=CCn1c2ccccc2c2nnc(SCC(N)=O)nc21 | 16% | -9% | -9% | 26% | -12% | 58%
SMILES | FEN1 inh | WRN inhibitor | POLK inh | POLI inh | POLH inh | Pol beta inh
CCCOc1ccc(C(C)=O)cc1CSc1nc(O)cc(=O)[nH]1 | -16% | -15%[11.6 µM] | ? | 35µM* | -5% | ?
CC(C)(C)CC(C)(C)N=C1Nc2ccc([N+](=O)[O-])cc2N[C@]12C[C@H]1CCCC(=O)N3CC[C@@H](C2)[C@@H]13 | 3% | . | 5% | 24% | . | .
O=C(O)C1(C(=O)O)CCC1.[NH2-].[NH2-].[Pt+2] | . | . | 8.9µM* | . | . | .
O=C(Nc1ccccc1C(=O)O)c1ccccc1 | 7% | -9% | -13% | ? | -18% | 32µM*
CCCCCCCCc1nnc(NC(=O)c2ccco2)s1 | -5% | -23%[57.1 µM] | -7% | -3% | -12% | 35µM*
COc1cc(C2NC(=S)NC(c3ccccc3)=C2C(C)=O)cc(Cl)c1OCC(=O)O (configuration not stated) | -3% | -1% | -16% | 0% | -8% | -19%
Cc1ccc(/C=C/C(=O)N2CCN(S(=O)(=O)c3cccs3)CC2)o1 | -5% | -7% | -3% | 23% | -3% | 1%
O=[N+]([O-])c1ccc(Sc2ccncn2)c([N+](=O)[O-])c1 | . | ? | . | . | 50µM* | .
Oc1ccc(/C=N/NC(=S)Nc2cccnc2)c(O)c1 | -14% | -7% | -6% | 7% | -13% | 11%
Nc1nonc1C(=O)N/N=C/c1ccc(-c2cccc(C(=O)O)c2)o1 | . | . | . | . | . | 18µM*
O=C(COc1ccccc1F)Nc1ccc2oc(-c3cccc(Cl)c3)nc2c1 | -3% | . | 11% | 31% | . | -1%
CCOc1ccc2nc(NC3=NCN(Cc4ccco4)CN3)nc(C)c2c1 | . | . | . | . | . | 13%
Cc1c2ccccc2cc[n+]1C | 14% | . | -2% | 30% | . | .
O=C(NCCc1ccccc1)c1ccc2nc(-c3ccco3)c(-c3ccco3)nc2c1 | -15% | ? | ? | ? | ? | 7.9µM*
Cc1cc(-c2ccc(S(=O)(=O)N3CCN(c4ccc(Cl)cc4)CC3)s2)on1 | 0% | . | 0% | -2% | 8% | 19%
CCOC(=O)C(C(C)=O)c1c(Br)c(O)c(O)c2c(C(=O)c3ccc(C)cc3)coc12 (configuration not stated) | -20% | -25% | 50µM* | 25µM* | -17% | -6%
Cc1ccc(C)c2c1NC(C(=O)O)C1CC=CC21 (configuration not stated) | 18µM* | . | 3.2µM* | 11µM* | . | .
Cc1ccsc1C=Nc1ccc(O)cc1 | -16% | 35µM* | 89µM* | 13µM* | 14µM* | ?
CC1CCN(C(=O)COC(=O)/C=C/c2ccc([N+](=O)[O-])cc2)CC1 | 3% | -3% | 1% | 39% | -6% | .
CC[C@]1(O)C[C@H]2CN(CCc3c([nH]c4ccccc34)[C@@](C(=O)OC)(c3cc4c(cc3OC)N(C=O)[C@H]3[C@@](O)(C(=O)OC)[C@H](OC(C)=O)[C@]5(CC)C=CCN6CC[C@]43[C@@H]65)C2)C1 | -7% | . | -8%[60.1 µM] | -3% | . | .
CCC(=O)NC(c1ccco1)c1cc(Cl)c2cccnc2c1O (configuration not stated) | ? | -6% | -25% | 48% | -4% | ?
O=C(CN1C(=O)NC2(CCCCC2)C1=O)Nc1ccccc1Cl | 2% | 5% | -1% | 89µM* | -4% | 4%
